Assay outcomes as filed in PubChem.
Rows were chosen to be rich in hits. Some 6.9% of all compounds tested hit in one or more screens of this group.
ASM inhibitor: Inhibitors of Secretory Acid Sphingomyelinase (S-ASM): qHTS; placental ASM, HMU-PC fluorogenic substrate, 60 min; Potency, µM (series often up to 57.5 µM), inactives show at the top dose activity change, negative = inhibition, most hits filed as inhibitors; AID 504937, 2011; hit rate 0.006% among 340,000; Sphingomyelin phosphodiesterase (Homo sapiens), P17405; further: potency means the concentration at half of the fitted maximal effect
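Human placenta-derived ASM enzyme was preincubated with compound for 10 minutes at room temperature, then given fluorogenic substrate HMU-PC0 (9 uM final) for 60 minutes at 37 °C; a pH 10 stop preceded fluorescence reading at Ex 386/Em 447 nm.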
KB-V1 MDR tox: qHTS assay for MDR1-selective chemotherapeutics: Primary screen using the drug-selected MDR subline cells KB-V1; Potency, µM (highest dose often 46.1 µM), usual class: cytotoxic; AID 1347076, 2019; hit rate 3.4% among 400,000; KB-V1 MDR cells viability, CellTiter-Glo, 72 h; further: potency means the concentration at half of the fitted maximal effect; on the % scale 0 is the no-effect control and ±100 the full control effect; nearly all actives have a fitted effect of over 60% in size
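qHTS viability screen in drug-selected KB-V1 MDR cells: 72 h compound treatment at 37 degrees C, ATP luminescence end point.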
SW480 rereplic: A quantitative high throughput screen for small molecules that induce DNA re-replication in SW480 colon adenocarcinoma cells; SW480 DNA re-replication, Hoechst DNA content imaging, 48 h; Potency, µM (doses to about 46.1 µM), without a hit: at the highest dose re-replication activation, most hits filed as activators; hit rate 1.8% among 340,000; AID 624297, 2012; further: potency means the concentration at half of the fitted maximal effect; % of control where 0% means no effect; nearly all actives have a fitted effect of over 55% in size
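Cells (250 per well) received 23 nL compound or DMSO by pin tool and were kept 48 hr at 37 C, 5% CO2. Nuclei were then stained with Hoechst for 40 min and scanned for DNA content.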
Giardia kill: Small Molecules that selectively kill Giardia lamblia: qHTS; hit rate 0.15% among 340,000; AID 540267, 2011; activity change, % at 7.66 µM, hits read low; Giardia lamblia trophozoite viability; in the data active means activity change below about -80%; inconclusive means between about -30% and that limit;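 further: parasites exposed to compound for two days anaerobically before the ATP read; on the % scale 0 is the no-effect control and ±100 the full control effect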
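Compounds were tested on trophozoites seeded at 100 cells/well and held 48 hrs at 37 deg C anaerobically. An ATP-based luminescent kit measured the remaining live cells.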
KB-3-1 tox: qHTS assay for MDR1-selective chemotherapeutics: Primary screen using the parental adenocarcinoma cell KB-3-1 | KB-3-1 viability, CellTiter-Glo ATP luminescence, 72 h | Potency, µM (doses to about 46.1 µM), hits mostly cytotoxic | hit rate 1.4% among 400,000 | AID 1347075, 2019; further: potency means the concentration at half of the fitted maximal effect; on the % scale 0 is the no-effect control and ±100 the full control effect; nearly all actives have a fitted effect of over 60% in size
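Cytotoxicity in the drug-sensitive parental line KB-3-1 was scored as loss of CellTiter-Glo luminescence following 72 h incubation with compound. Values come from curve fitting of normalized concentration-response data.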
MCF10A rerep: A quantitative high throughput screen for small molecules that induce DNA re-replication in MCF 10a normal breast cells; MCF 10A DNA re-replication, Hoechst nuclear intensity, 48 h; Potency, µM (doses to about 46.1 µM), for the others: at the top dose activity, positive = re-replication, actives largely listed as activators; hit rate 2.9% among 350,000; further: potency means the concentration at half of the fitted maximal effect; % of control where 0% means no effect; nearly all actives have a fitted effect of over 50% in size
* = called active by the depositor; i = inactive; ? = inconclusive; . = no result shown; [ ] = dose if it differs, or a comment. Unless noted, the call rests on the fitted dose curve; in most records, active means well fitted curve in the direction sought with a large enough effect; inconclusive means small, poorly fitted or top-dose-only effect, or another doubt; inactive means no such curve, though single readings can be large; an effect the other way counts as inactive or inconclusive.

SMILES	ASM inhibitor	KB-V1 MDR tox	SW480 rereplic	Giardia kill	KB-3-1 tox	MCF10A rerep
COc1cccc(-n2cc(C(=O)NCc3ccccc3OC)c3ccccc3c2=O)c1	.	i	.	.	i	.
COc1ccccc1CN1C(=O)[C@@H]2Cc3c([nH]c4ccccc34)C(C)(C)N2C1=O	-3.9%	20.6µM*	-2.9%	25.8	?	26.6%
COc1ccc(O)c(C(=O)c2coc(=N)c(C(=O)Nc3ccc(SC(F)F)cc3)c2)c1	-8.3%	23.1µM*	0.3%	-2.1	i	29.3%
CCn1cc([N+](=O)[O-])c(C(=O)Nc2nc(-c3ccc(C)c(C)c3)c(C)s2)n1	4.3%	i	?	-18.5	i	8.2µM*
O=S(=O)(Nc1cccc(CO)c1)c1cccs1	2.1%	i	25.8%	-5.9	0.206µM*	-2.1%
COc1cccc(C(=O)c2cn(CC(=O)Nc3ccc4c(c3)OCCO4)c3nc(C)ccc3c2=O)c1	.	i	.	.	i	.
CC[C@H](C)[C@H](N)C1=N[C@H](C(=O)N[C@@H](CC(C)C)C(=O)N[C@@H](CCC(=O)O)C(=O)N[C@@H](C(=O)N[C@H]2CCCCNC(=O)[C@@H](CC(N)=O)NC(=O)[C@@H](CC(=O)O)NC(=O)[C@@H](Cc3cnc[nH]3)NC(=O)[C@@H](Cc3ccccc3)NC(=O)[C@@H]([C@@H](C)CC)NC(=O)[C@@H](CCCN)NC2=O)[C@@H](C)CC)CS1	.	.	-6.5%[20.6 µM]	.	.	-2.0%[20.6 µM]
CC(=O)Nc1cccc(NC(=O)Nc2ccc(F)cc2F)c1	1.0%	i	19.5%	-7.1	i	-7.2%
c1ccc(Cn2c(CNc3nc4ccccc4n3CCN3CCCCC3)nc3ccccc32)cc1	-1.5%	?	?	19.1	i	?
CCCN1CNc2c(c(=O)[nH]c(=S)n2CCc2ccc(C)cc2C)C1	.	.	.	-2.5	.	.
COc1cnc(-c2ccccn2)nc1Sc1cccc(Cl)c1	-6.4%	?	11.6µM*	-22.1	i	20.6µM*
COC(=O)/C=C/c1cc(F)ccc1S(=O)(=O)Nc1ccccc1	.	?	.	.	i	.
COC(=O)c1c(C)oc2ccc(N(C(=O)c3ccncc3)S(=O)(=O)c3cc(C)ccc3C)cc12	.	6.51µM*	.	.	13µM*	.
O=C(Nc1ccc(O)cc1)c1ccc(NC(=O)c2cccs2)cc1	-3.4%	i	-10.1%	11.1	18.4µM*	18.4µM*
COc1ccc(-c2nn(-c3ccccc3)cc2/C=C/C(=O)OCC(=O)Nc2ccccc2C#N)cc1	207.3%	?	1.3%	-1.0	?	14.6µM*
CCC/C(C#Cc1ccsc1)=C1/c2ccccc2C(=O)N1c1ccccc1	22.4%	?	?	61.7	i	23.1µM*
O=C(Nc1ccc2ccccc2c1)Nc1nnc(-c2ccccc2Cl)s1	.	i	.	.	i	.
Cc1scc(-c2n[nH]c(=S)n2C(C)c2ccccc2)c1C (centres undefined)	-2.4%	?	13.4%	-9.0	?	10.3µM*
CNC(=O)c1ccc2nc(-c3cccc(C)c3)c(-c3cccc(C)c3)nc2c1	.	i	.	8.4	i	.
Cc1ccc2cc(CN(CC3CCCO3)C(=S)Nc3ccccc3)c(=O)[nH]c2c1C (centres undefined)	-13.6%	2.31µM*	5.17µM*	-17.9	7.31µM*	2.59µM*
Cc1onc(-c2ccccc2)c1C(=O)Nc1sc2c(c1C(N)=O)CCC2	-9.8%	?	6.9%	-4.2	i	3.8%
CCOC(=O)c1ccccc1NC(=O)C1CC(=O)N(C2CCCCC2)C1 (centres undefined)	0.3%	i	3.9%	0.8	i	-4.1%
COc1ccc2[nH]c(=O)c(CN(CC3CCCO3)C(=O)Nc3ccc(F)cc3)cc2c1 (centres undefined)	19.4%	2.59µM*	1.0%	-8.6	13µM*	?
CC1CCN(Cc2c(C(=O)N/N=C/c3cccc(Cl)c3)nnn2-c2nonc2N)CC1	10.5%	i	-8.1%	3.1	i	?
CCN(CC)S(=O)(=O)c1ccc(N2CCCC2)c(NC(=O)Cc2cc(OC)c(OC)c(OC)c2)c1	5.4%	?	15.0%	-3.8	i	4.3%
